For eight compounds, inhibition results are on record in PubChem BioAssay.

The target in test [1] is Nuclear receptor coactivator 1 (Homo sapiens) (UniProt Q15788). Briefly: SRC1 coactivator transcriptional activity inhibitors, confirmation, cell-based, luminescence, quadruplicate (AID 588820).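 Further: 0% = DMSO wells and 100% = gossypol 36 µM treated wells.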 The following applies: HEK293 GAL4-SRC1 luciferase reporter, at 3.6 µM, hits give high values. A general note: In a reporter assay the amount or activity of a reporter protein is the signal.
Sequence of Nuclear receptor coactivator 1 (Homo sapiens) (Q15788 whole entry, looked up, the tested form may be a part): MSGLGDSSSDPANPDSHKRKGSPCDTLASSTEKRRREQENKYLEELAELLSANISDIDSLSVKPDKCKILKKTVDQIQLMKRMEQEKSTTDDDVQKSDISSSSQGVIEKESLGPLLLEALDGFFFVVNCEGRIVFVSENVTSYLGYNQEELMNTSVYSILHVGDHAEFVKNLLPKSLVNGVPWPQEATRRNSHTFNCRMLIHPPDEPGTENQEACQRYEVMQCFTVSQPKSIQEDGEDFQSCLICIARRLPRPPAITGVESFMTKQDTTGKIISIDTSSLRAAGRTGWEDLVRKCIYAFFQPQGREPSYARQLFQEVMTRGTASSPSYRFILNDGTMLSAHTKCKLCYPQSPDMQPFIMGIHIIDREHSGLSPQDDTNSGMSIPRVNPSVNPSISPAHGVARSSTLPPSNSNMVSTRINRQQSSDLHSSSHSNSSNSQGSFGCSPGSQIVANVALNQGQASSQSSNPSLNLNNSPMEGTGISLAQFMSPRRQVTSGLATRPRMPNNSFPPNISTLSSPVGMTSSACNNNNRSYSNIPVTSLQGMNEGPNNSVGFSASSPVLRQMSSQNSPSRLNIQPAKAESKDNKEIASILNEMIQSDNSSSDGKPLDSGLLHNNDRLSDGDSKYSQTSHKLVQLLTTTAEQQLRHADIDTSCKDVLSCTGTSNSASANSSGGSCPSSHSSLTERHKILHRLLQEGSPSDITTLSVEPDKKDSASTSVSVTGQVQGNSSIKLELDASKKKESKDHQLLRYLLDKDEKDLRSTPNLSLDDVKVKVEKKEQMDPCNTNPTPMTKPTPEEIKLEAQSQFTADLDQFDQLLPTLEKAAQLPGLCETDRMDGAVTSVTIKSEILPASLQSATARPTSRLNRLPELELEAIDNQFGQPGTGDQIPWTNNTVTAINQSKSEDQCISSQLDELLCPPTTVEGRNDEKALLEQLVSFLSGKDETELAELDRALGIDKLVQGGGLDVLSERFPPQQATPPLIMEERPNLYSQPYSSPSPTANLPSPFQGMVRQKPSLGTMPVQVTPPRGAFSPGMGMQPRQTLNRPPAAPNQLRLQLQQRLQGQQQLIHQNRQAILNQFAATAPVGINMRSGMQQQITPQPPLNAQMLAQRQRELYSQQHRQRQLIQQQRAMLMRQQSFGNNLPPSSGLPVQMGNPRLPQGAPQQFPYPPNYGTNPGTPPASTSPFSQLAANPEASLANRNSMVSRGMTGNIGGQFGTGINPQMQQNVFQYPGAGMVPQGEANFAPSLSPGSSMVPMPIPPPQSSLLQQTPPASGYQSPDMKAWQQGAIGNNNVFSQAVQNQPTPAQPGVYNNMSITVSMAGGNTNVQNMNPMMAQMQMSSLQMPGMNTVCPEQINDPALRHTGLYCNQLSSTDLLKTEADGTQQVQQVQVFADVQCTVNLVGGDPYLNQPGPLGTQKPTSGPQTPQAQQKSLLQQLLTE

Test [2] can be described thus: VP16 transactivation inhibitors, counter-screen for SRC1 inhibitor project, cell-based, luminescence, high throughput (AID 588824; in the data active means inhibition above about 25%). The following applies: cell-based VP16 transactivation luciferase luminescence; at 3.6 µM; hits give high values.
The nature of test [3]: StAR promoter reporter inhibitors, counter-screen for LRH-1 inverse agonist project, cell-based, luminescence, high throughput (AID 651611; in the data active means inhibition above about 28%). Conditions: StAR promoter luciferase reporter counterscreen, at 3.6 µM, hits give high values.
Test [4] concerns the target Nuclear receptor subfamily 5 group A member 2 (Homo sapiens) (UniProt O00482). Briefly: LRH-1 (NR5A2) inverse agonists, retest, confirmation, cell-based, luminescence (AID 651613; in the data active means inhibition above about 42%;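 further: HEK293T cells co-transfected with LRH-1 and StAR promoter luciferase reporter; 0% = vehicle wells and 100% = parental cells lacking receptor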). The following applies: cell-based LRH-1 luciferase reporter, inverse agonism; at 3.6 µM; hits give high values.
Test [5] addresses Steroidogenic factor 1 (Homo sapiens) (UniProt Q13285). Briefly: SF1 (NR5A1) inverse agonists, counter-screen for LRH-1 inverse agonist project, cell-based, luminescence, high throughput (AID 651614; in the data active means inhibition above about 44%;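 further: cells cotransfected with StAR promoter reporter and SF1 expression vector; 0% = vehicle on cells with receptor and 100% = vehicle on cells lacking receptor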). Conditions: cell-based SF1 luciferase reporter, at 3.6 µM, hits give high values. In general terms: Counterscreens check selectivity or assay interference.
The nature of test [6]: VP16 transactivation reporter inhibitors, counter-screen for LRH-1 inverse agonist project, cell-based, luminescence, high throughput (AID 651615; in the data active means inhibition above about 33%). Conditions: Gal4-VP16 luciferase reporter cells, at 3.6 µM, hits give high values.
The target in test [7] is Photoreceptor-specific nuclear receptor (Homo sapiens) (UniProt Q9Y5X4). Put plainly: NR2E3 agonist confirmation in cells, cell-based, luminescence, CHO-S two-hybrid (AID 624378;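 active means average inhibition above a cutoff equal to the mean inhibition of all tested compounds plus one SD, cut at about 70% in these data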;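 further: 0% = DMSO in NR2E3 cells and 100% = DMSO in cells lacking NR2E3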). Conditions: CHO-S mammalian two-hybrid NR2E3-NCOR, luciferase luminescence; at 3.98 µM; hits give high values.
Sequence of Photoreceptor-specific nuclear receptor (Homo sapiens) (Q9Y5X4 whole entry, looked up, the tested form may be a part): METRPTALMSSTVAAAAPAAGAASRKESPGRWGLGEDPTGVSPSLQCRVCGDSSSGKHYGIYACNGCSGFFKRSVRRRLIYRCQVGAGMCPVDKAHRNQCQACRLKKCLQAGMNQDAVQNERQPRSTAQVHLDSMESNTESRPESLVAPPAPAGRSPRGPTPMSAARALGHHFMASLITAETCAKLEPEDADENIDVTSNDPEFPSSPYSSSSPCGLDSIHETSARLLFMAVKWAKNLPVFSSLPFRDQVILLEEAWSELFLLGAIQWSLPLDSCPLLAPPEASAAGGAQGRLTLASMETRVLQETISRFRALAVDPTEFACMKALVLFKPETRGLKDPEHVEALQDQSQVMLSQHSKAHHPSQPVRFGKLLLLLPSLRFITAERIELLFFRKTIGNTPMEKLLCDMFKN
Test [8] is described as follows: GAL4-VP16 reporter modulators, confirmation, counter-screen for NR2E3 agonist project, cell-based, luminescence, CHO-S, high throughput (AID 624379;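 active means mean inhibition above a cutoff equal to the average over all tested compounds plus one standard deviation, cut at about 70% in these data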;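 further: luciferase from a UAS reporter driven by GAL4-VP16 transactivation; 0% = DMSO with VP16-transfected cells and 100% = DMSO with cells lacking VP16; higher means less reporter light so more repression of VP16 activity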). Conditions: CHO-S GAL4-VP16 luciferase reporter, at 3.98 µM, hits give high values.
Test [9] in a line: Gal4-VP16 luciferase reporter inhibitors, counter-screen for COUP-TFII antagonist project, cell-based, luminescence, HEK293 (AID 687007; in the data active means inhibition above about 13%). Conditions: at 8.5 µM, hits give high values.
For test [10], the target named is COUP transcription factor 2 (Homo sapiens) (UniProt P24468). Put plainly: NR2F2 transcriptional activity inhibitors, confirmation, cell-based, luciferase reporter, HEK293, triplicate (AID 687008;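 active means mean inhibition over three repeats above a set limit taken from the earlier primary screen, cut at about 38% in these data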;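 further: 100% = cells given the luciferase reporter alone without the COUP-TF2 vector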). The following applies: HEK293 NGFI-A luciferase reporter, luminescence; at 8.5 µM; hits give high values.
Sequence of COUP transcription factor 2 (Homo sapiens) (P24468 whole entry, looked up): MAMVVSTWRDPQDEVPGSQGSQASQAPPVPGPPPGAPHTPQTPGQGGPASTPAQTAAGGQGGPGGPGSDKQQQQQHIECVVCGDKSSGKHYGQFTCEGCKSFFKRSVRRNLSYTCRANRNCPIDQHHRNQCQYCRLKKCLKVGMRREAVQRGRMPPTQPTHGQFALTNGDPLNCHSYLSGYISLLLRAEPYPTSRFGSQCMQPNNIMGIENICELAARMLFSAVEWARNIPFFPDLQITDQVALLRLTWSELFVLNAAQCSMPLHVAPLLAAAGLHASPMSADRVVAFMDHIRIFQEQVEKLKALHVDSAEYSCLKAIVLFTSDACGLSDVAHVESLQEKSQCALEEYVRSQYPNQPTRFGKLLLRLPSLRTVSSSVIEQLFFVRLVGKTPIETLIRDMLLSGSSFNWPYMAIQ

Molecules are shown by their SMILES. Unmarked numbers belong to inactive results. The list shows a part of the results. Active and inactive are the calls of the source.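 How the source made its calls, unless noted: active means mean inhibition above 46.68%, the untreated control wells mean plus 3 SD; inactive means the rest.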

A word on the inhibition: it is the relative decrease from the control value, in per cent.

Sequence of Steroidogenic factor 1 (Homo sapiens) (Q13285 whole entry, looked up, the tested form may be a part): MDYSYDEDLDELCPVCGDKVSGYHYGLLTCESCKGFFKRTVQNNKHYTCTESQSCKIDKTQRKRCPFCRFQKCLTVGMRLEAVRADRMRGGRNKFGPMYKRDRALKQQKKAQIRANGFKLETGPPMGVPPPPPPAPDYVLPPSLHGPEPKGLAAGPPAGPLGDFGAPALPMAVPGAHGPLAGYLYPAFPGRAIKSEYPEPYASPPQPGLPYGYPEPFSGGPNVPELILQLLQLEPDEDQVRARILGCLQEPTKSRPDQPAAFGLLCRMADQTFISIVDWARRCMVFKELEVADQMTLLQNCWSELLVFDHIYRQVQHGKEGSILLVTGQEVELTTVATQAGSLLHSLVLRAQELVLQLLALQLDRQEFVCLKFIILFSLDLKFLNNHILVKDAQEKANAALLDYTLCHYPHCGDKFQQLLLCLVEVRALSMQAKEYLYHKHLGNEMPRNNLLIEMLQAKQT
Sequence of Nuclear receptor subfamily 5 group A member 2 (Homo sapiens) (O00482 whole entry, looked up): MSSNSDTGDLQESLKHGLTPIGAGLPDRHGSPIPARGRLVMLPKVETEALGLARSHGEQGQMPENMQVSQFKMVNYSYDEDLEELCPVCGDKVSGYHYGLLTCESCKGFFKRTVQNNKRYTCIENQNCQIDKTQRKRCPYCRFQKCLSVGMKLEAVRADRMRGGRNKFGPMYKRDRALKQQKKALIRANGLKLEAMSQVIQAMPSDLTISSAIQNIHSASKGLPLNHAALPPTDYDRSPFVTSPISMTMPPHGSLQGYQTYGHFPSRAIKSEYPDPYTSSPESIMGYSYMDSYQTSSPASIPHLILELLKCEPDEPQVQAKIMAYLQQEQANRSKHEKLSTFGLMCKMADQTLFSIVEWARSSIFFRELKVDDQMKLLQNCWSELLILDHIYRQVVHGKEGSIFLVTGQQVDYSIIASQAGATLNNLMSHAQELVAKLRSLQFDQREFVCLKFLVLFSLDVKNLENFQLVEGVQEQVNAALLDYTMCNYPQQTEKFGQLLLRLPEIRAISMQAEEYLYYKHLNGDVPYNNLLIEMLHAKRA

Consider `Cc1cccc(-n2ncc3c2CCCC3NC(=O)c2ccncc2)c1C` (centres undefined), for which the inhibition is -10.4% in test [1]; 26.6% (active) in [2]; 14.7% in test [3]; 54.5% (active) in test [4]; 52.1% (active) in [5]; 44% (active) in [6].

Turning to `CCc1c(C)nc2ncnn2c1NCCc1ccc(OC)cc1`, the inhibition was -21.1% in test [1]; 28.3% (active) in test [2]; 46.9% (active) in test [3]; 53.9% (active) in test [4]; 66.2% (active) in test [5]; 42.2% (active) in test [6].

With `O=C(CSc1nnc(Cn2nnc3ccccc32)o1)N(Cc1ccc(F)cc1)c1ccccc1`, the inhibition in test [1] is -0.43%; in test [2] it was 38.8% (active); in test [3], 24.2%; in test [4] it was 63% (active); in test [5], 56.7% (active); in test [6], 56.9% (active).

Consider `COc1ccc(CC(=O)Nc2cccc(S(=O)(=O)N3CCCCCC3)c2)cc1OC`, for which the inhibition in [1] was -18.9%; in test [2] it was 33% (active); in test [3], 20.2%; in test [4], 65.6% (active); in [5], 53.4% (active); in test [6], 49.3% (active).

On to `CN(CC(=O)NNC(=O)Cc1ccccc1F)S(=O)(=O)c1ccc(Cl)cc1`, for which the figures for the inhibition in test [1] and in [2] were -12.3% and 4.4%, respectively.

As for `C#Cc1ccc(NC(=O)C2(C)CCN2C(=O)Cc2ccc(-c3ccccc3)cc2)cc1` (centres undefined), the inhibition in [1] is 12.8%; in test [2], 36.2% (active); in [7], 50.6%; in test [8], 52.9%; in [9], 6.08%; in test [10], 44.2% (active).

Regarding `CCCCCCCCNc1ncnc2ccccc12`, the inhibition in test [1] was -40.4%; in [2], 29.4% (active); in test [3], 22.2%; in test [4], 63.7% (active); in [5], 56.2% (active); in [6], 63.4% (active).

As to `CCCCCCCCCCOC(=O)Cn1c(COc2ccccc2C)[n+](C)c2ccccc21`, the inhibition in test [1] was -8.25%; in test [2], 6.65%; in [3], -2.25%; in test [4] it was 42.2% (active); in [5] it was 38.4%; in [6] it was 38.9% (active).
